Reference: PubChem BioAssay AID2314 (National Center for Advancing Translational Sciences (NCATS), 2010)
The campaign covered roughly 300,000 compounds. About 37,000 (12%) were called active. The sample as a whole holds a higher share of actives than the screen did. Values without a mark were called inactive. Cut-off read from the data, not from the text of the source: active = max response mostly above about 13% (no sharp cut-off); inactive = mostly below about 14%.

Experiment: Cycloheximide Counterscreen for Small Molecule Inhibitors of Shiga Toxin; note: read at 38.3 µM for the half of the compounds with a filed dose; 0% is about no effect
Conditions: cell reporter, cycloheximide protein synthesis inhibition counterscreen; active compounds read high
`CC(C)[C@H](NC(=O)N1CCn2c1nc1ccccc12)C(=O)NCc1ccc2c(c1)OCO2` showed a max response of 7.58%.
`CCN(CC)S(=O)(=O)c1ccc2nc(COC(=O)c3n[nH]c4ccccc34)[nH]c2c1` showed a max response of -0.99%.
Molecule `O=C(COC(=O)c1ccc(Cl)nc1)NCc1ccc2c(c1)OCO2` has a max response of -4.58%.
For `O=C(Nc1cccc(Cl)c1Cl)c1ccccc1NC(=O)C1CC=CCC1C(=O)O` (stereo not given), the max response was 26.8% (active).
Molecule `Cc1cc(Nc2ccc(C(=O)N3CCCCC3)cc2)c2cccc(C)c2n1` has a max response of -1.19%.
In the case of `Cc1ccnc(NS(=O)(=O)c2ccc(NC(=O)c3oc4ccc(F)cc4c3C)cc2)n1`, the max response is reported as -2.51%.
Molecule `CCc1ccc(/C=C2\SC(N3CCOCC3)=NC2=O)cc1` has a max response of 17.2%.
Molecule `Cc1nc(-c2ccc(Cl)cc2)sc1C(=O)NN` has a max response of 0.842%.
With `CCN(CC)/[N+]([O-])=N/Oc1cc(O/[N+]([O-])=N/N2CCCC2CO)c([N+](=O)[O-])cc1[N+](=O)[O-]` (stereo not given) the max response was -2.07%.
Molecule `CN(C)C(=S)Nc1ccc(Br)cc1Cl` has a max response of -1.09%.
In the case of `Clc1ccc(Cc2nnc(-c3cccs3)o2)cc1`, the max response is reported as 32.7% (active).
In the case of `Cc1cc(Cl)c(S(=O)(=O)NCC2CCCO2)cc1OCC(N)=O` (stereo not given), the max response is reported as -0.524%.
Molecule `COc1cccc(Nc2nnc(SCC(=O)N3CC(=O)Nc4ccccc43)s2)c1` has a max response of -2.67%.
In the case of `CCc1ccc(NC2Nc3cc(C)nn3S2)cc1` (stereo not given), the max response is reported as 49.2% (active).
Work on `CCn1c(SCc2ccccc2)nc2cc(OC)c(OC)cc2c1=O` yielded a max response of 0.431%.
With `COc1ccc(/C=N/NC(=O)c2ccccc2)cc1OS(=O)(=O)c1ccccc1` the max response was 17.9% (active).
With `c1ccc(-c2csc(N3CCc4ccccc4C3)n2)cc1` the max response was 36.5% (active).
For `C/C(=C/c1ccccc1)C(=O)N1CCN(c2ccccc2)CC1`, the max response was 20%.
For `CC(=O)N1c2ccc(S(=O)(=O)N3CCC(C(=O)NC4CCCC(C)C4C)CC3)cc2CC1C` (stereo not given), the max response was 4.81%.
In the case of `COc1ccccc1-n1c(O)c(C=NC2CC2)c(=O)[nH]c1=O`, the max response is reported as -4.22%.
With `CN(C)S(=O)(=O)c1cccc(C(=O)OCC(=O)N2CCCC2=O)c1` the max response was -2.94%.
In the case of `CC(C)OC(=O)c1c(NC(=O)c2ccco2)sc2c1CCCC2`, the max response is reported as -0.728%.
`Cc1ccc(CNC(=O)c2cccnc2Cl)cc1` showed a max response of 6.44%.
For `O=C(CSc1cccc2cccnc12)N/N=C/c1cccnc1`, the max response was 31.6%.
`Cc1ccccc1NC(=O)Cn1cc(C(=O)C2CC2)c2ccccc21` showed a max response of -4.37%.
In the case of `Cc1ccc(-n2c(C)cc(C(=O)CSc3nnc4ccccn34)c2C)cc1`, the max response is reported as 39.3% (active).
In the case of `O=C(NCCc1c[nH]c2ccccc12)c1cc2ccccc2oc1=O`, the max response is reported as 52.8% (active).
`Cc1cccc(C(=O)Nc2ccc(C(=O)N/N=C/c3cccc(C)n3)cc2)c1` showed a max response of 5.54%.
`COc1ccc(C(=O)CCC(=O)Nc2ccc(Cl)cc2)cc1` gave a max response of 0.287%.
In the case of `Nc1c(Cl)cc(-c2csc(N3CCCC3c3nc4cc(Cl)c(Cl)cc4n3CCOCCO)n2)cc1Cl` (stereo not given), the max response is reported as 2.13%.
With `CCOc1ccc(CCNC(=O)Nc2ccccc2)cc1OCC` the max response was 6.01%.
`COc1ccc(/C=C(/NC(=O)c2ccc(C)cc2)c2nc3ccccc3[nH]2)cc1OC` gave a max response of -2.64%.
Molecule `CCCn1nnc(NC(=O)COc2ccc(CC)cc2)n1` has a max response of 3.91%.
`O=C(Nc1ccccc1Cl)/C(Cl)=C(\Cl)S(=O)c1ccccc1` (stereo not given) gave a max response of 14.2%.
`CCOC(=O)COc1nc(C)cc(C(F)(F)F)c1C#N` showed a max response of -3.74%.
`CCC(=O)N(Cc1cc2cc(OC)ccc2[nH]c1=O)c1ccccc1C` gave a max response of -0.76%.
In the case of `Cc1cccc(Nc2ccccc2C(=O)NCc2ccco2)c1C`, the max response is reported as -4.07%.
`Cc1cc2oc(C(=O)Nc3c(C)n(C)n(-c4ccccc4)c3=O)c(C)c2cc1Cl` gave a max response of -5.74%.
With `O=C(NNC(=S)NC1CC2CCC1C2)c1ccc(Cl)cc1` (stereo not given) the max response was 11.9% (active).
For `Cc1ccccc1CSc1nnc(-c2ccccn2)n1N`, the max response was 27% (active).
Molecule `CC(C(=O)NC1CCS(=O)(=O)C1)N1C(=O)/C(=C/c2ccc(Cl)cc2)SC1=S` (stereo not given) has a max response of 16.6%.
`O=C(Cc1csc(Nc2nc(=S)[nH]c3ccccc23)n1)NCCCN1CCN(c2cccc(Cl)c2)CC1` gave a max response of 1.69%.
In the case of `CC1C(=O)Nc2ccccc2N1C(=O)c1ccc(F)cc1F` (stereo not given), the max response is reported as 1.08%.
With `CC(C)(C)C(=O)Nc1ccc(-c2cn3cccnc3n2)cc1` the max response was 28.5% (active).
`Cc1cc(/C=C2/SC(=O)N(CC(=O)N3CCCC3)C2=O)ccc1N1CCOCC1` gave a max response of 12.3%.
With `N=c1c2c3c(sc2nc2n1CCCCC2)CCCC3` the max response was 15%.
For `Cc1ccccc1CN1C(=O)c2ccccc2Sc2ccc(C(=O)NCCCN3CCOCC3)cc21`, the max response was -3.67%.
With `COc1cc(C(=O)NCc2cc3cc(Cl)ccc3n2C)cc(OC)c1OC` the max response was 9.33%.
Molecule `O=C(CCN1CCN(C/C=C/c2ccccc2)CC1)Nc1ccccc1Cl` has a max response of -2.77%.
With `Cc1ccccc1NC(=O)CCOc1ccccc1` the max response was 32.8% (active).
Molecule `O=C(Cn1ncc2c3ccccc3n(Cc3ccccc3)c2c1=O)NCCCN1CCOCC1` has a max response of 6.16%.
Work on `Cc1ccc(CSc2nc(-c3ccccc3)c(C#N)c(=O)[nH]2)cc1` yielded a max response of -11.1%.
Molecule `Cc1nc(SCC(=O)c2ccccc2)c([N+](=O)[O-])[nH]1` has a max response of -1.4%.
Molecule `O=C(CCC(=O)OCc1ccc(Cl)cc1)Nc1ccccc1` has a max response of -2.49%.
Molecule `Oc1ccc(-c2c(-c3ccccc3)nn3c(C(F)(F)F)cc(C(F)(F)F)nc23)cc1` has a max response of -7.49%.
In the case of `Cc1ccccc1N1C(=O)C(Oc2ccc(Cl)cc2)C1CNCC1CCCO1` (stereo not given), the max response is reported as 0.428%.
In the case of `CCOc1ccc(N(CC(=O)Nc2cccc(OC)c2)S(C)(=O)=O)cc1`, the max response is reported as 27.2% (active).
In the case of `Cc1nc(N2CCOCC2)sc1C(=O)NN`, the max response is reported as -3.93%.
Molecule `CC(C)n1c(CN2CCN(Cc3ccccc3)CC2)nc2ccccc21` has a max response of -2.09%.
Work on `CCOC(=O)/C(N=Nc1cc(C(=O)O)cc(C(=O)O)c1)=C(\O)CCl` yielded a max response of -1.38%.
Work on `CN1C2C=C(N(C(=O)c3ccc(Cl)cc3)c3ccccc3)CC1CC2` (stereo not given) yielded a max response of -2.76%.
With `Cc1ccc([N+](=O)[O-])cc1S(=O)(=O)N1CCCN(C)CC1` the max response was -0.621%.
`CCC(=O)N1CCCc2ccccc21` gave a max response of -1.65%.
`CCNS(=O)(=O)c1ccc(CCC(=O)N2CCN(c3ccc(OC)cc3)CC2)cc1` showed a max response of 2.4%.
`COc1ccc(S(=O)(=O)N(C)CC(=O)NCCCN2CCOCC2)cc1Cl` gave a max response of -1.58%.
Work on `O=C(/C=C/c1ccc(F)cc1)NCCNC(=O)/C=C/c1ccc(F)cc1` yielded a max response of -1.57%.
`CC(C)OC(=O)C(C#N)c1nc2ccccc2nc1N1CCN(Cc2ccccc2)CC1` (stereo not given) gave a max response of -2.37%.
In the case of `CCOc1cccc(/C=C/c2ccc3ccccc3n2)c1OC(C)=O`, the max response is reported as 25.2% (active).
`O=C(CN1CCC(NC(=O)Nc2ccccc2)CC1)Nc1cccc([N+](=O)[O-])c1` gave a max response of -2.36%.
`CC(C)(C)[Si](OCC[C@@H]1C[C@@]1(C)[C@@H](NP(=O)(c1ccccc1)c1ccccc1)c1ccccc1)(c1ccccc1)c1ccccc1` gave a max response of -2.22%.
Molecule `O=C(NCCc1cccc(F)c1)C1CCCN(c2nc3ccccc3s2)C1` (stereo not given) has a max response of -3.33%.
`Cn1ncc(Br)c1C(=O)NC1CCCC1` gave a max response of -6.23%.
Molecule `CCc1ccc(NC(=O)CS(=O)CC(=O)N2CCN(c3ccccc3F)CC2)cc1` (stereo not given) has a max response of 3.43%.
In the case of `COc1ccc(-c2cc(C(=O)NC(C(=O)O)C(C)C)c(C)o2)cc1OC` (stereo not given), the max response is reported as 28.2% (active).
`CCCCc1cc(=O)oc2c(C)c(OCC(=O)N3CCC(C(N)=O)CC3)ccc12` gave a max response of -2.86%.
For `COc1cccc(/C=N\NC(=O)C2=NNC(=O)C2C)c1O` (stereo not given), the max response was 32.5% (active).
For `CC(NC(=O)CSc1nc2c(cc1C#N)CN(C)CC2)c1ccccc1` (stereo not given), the max response was -4.77%.
For `Cc1nn(-c2ccccc2)c(Cl)c1/C=N/NC(=O)c1nn(C)cc1[N+](=O)[O-]`, the max response was 30.2% (active).
With `Cc1ccc(NC(=O)CC2C(=O)N(Cc3ccccc3)C(=S)N2NC(=O)c2cccc(F)c2)c(C)c1` (stereo not given) the max response was -8.81%.
In the case of `CC(C)(C)NC(=O)CSC(=Nc1ccccc1F)NC#N`, the max response is reported as 27.7% (active).
`CCC(CC)NC(=O)/C=C/c1cccc([N+](=O)[O-])c1` showed a max response of -4.49%.
With `CCN1CCN(C(=O)c2cc3cc4ccc(OC)cc4nc3s2)CC1` the max response was 15.1% (active).
In the case of `COC(=O)c1ccc(COc2ccc(/C=C/C(=O)c3ccc(OC)c(CSCC(=O)O)c3)cc2OC)cc1`, the max response is reported as 16.2% (active).
`CC(C)Cn1cnc2c1c(=O)n(CC(=O)NN)c(=O)n2Cc1ccccc1` gave a max response of 0.845%.
Molecule `Cc1nnc(SCC(=O)N2CCc3ccccc32)n1-c1ccccc1` has a max response of -1.58%.
`CN(C)CCOCCOc1ccc(Cl)c2ccccc12` gave a max response of -1.16%.
In the case of `CN1C/C(=C/c2cccs2)C(=O)/C(=C\c2cccs2)C1`, the max response is reported as 35.9% (active).
`COc1ccc(S(=O)(=O)N(CC(=O)NCc2ccco2)c2ccc(F)cc2)cc1` gave a max response of -2.34%.
With `COc1ccc(S(=O)(=O)N2CCOC2CNC(=O)C(=O)NCc2ccc(F)cc2)cc1` (stereo not given) the max response was -1.46%.
`CCc1ccc(N2CC(O)=C(c3nc4ccccc4c(=O)[nH]3)C2=N)cc1` gave a max response of 4.62%.
Molecule `CN1CN(C)c2ccc([N+](=O)[O-])c3cccc1c23` has a max response of -0.807%.
In the case of `CCn1c(=N)n(CC(=O)c2cccc(OC)c2)c2ccccc21`, the max response is reported as 35.3% (active).
With `COC(=O)c1cc(NC(=O)c2nn(C)c(=O)c3ccccc23)cc(C(=O)OC)c1` the max response was -2.61%.
With `CCOC(=O)c1nc(Nc2ccc(C(=O)OC)cc2)c2ccccc2n1` the max response was 9.36%.
`CC(C)=CCN1CCN(Cc2ccc(Oc3ncccn3)cc2)CC1CCO` (stereo not given) gave a max response of -1.38%.
